Only some compounds are listed: those with a hit (about 10% of all), similar ones and a draw of the others.
NIH3T3 tox = kills NIH 3T3 cells | Potency, µM (top dose mostly 96.7 µM), actives largely listed as inhibitors | actives 4.3% (n = 94,000) | NIH 3T3 viability, CellTiter-Glo ATP luminescence, 48-72 h; note: nearly all actives have a fitted effect of over 55% in size
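Mouse fibroblast NIH 3T3 cells, 400 per well, received compound via pintool and were incubated for 48 or 72 hr prior to CellTiter-Glo ATP luminescence measurement.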
GPT2 inhibitor = GPT2 alanine aminotransferase inhibition; Q8TD30; Recombinant GPT2, coupled pyruvate oxidase/HRP Amplex Red fluorescence; Potency, µM (top dose mostly 57.7 µM), usual class: inhibitors; actives 0.25% (n = 100,000); AID 1671188; note: nearly all actives have a fitted effect of over 60% in size
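Recombinant GPT2 (10ng/uL) with 250uM a-KG and 2mM L-alanine, 30 min at room temperature, in HEPES pH 7.5 buffer. Pyruvate detected by pyruvate oxidase/HRP/Amplex Red fluorescence after 30 min in the dark; AOA (50uM) as positive control.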
HEK cytotox = cytotoxic compounds in HEK 293 cells; Potency, µM (series often up to 115 µM), usual class: inhibitors; actives 6.6% (n = 94,000); HEK 293 viability, ATP luminescence (CellTiter-Glo), 48-72 h; note: nearly all actives have a fitted effect of over 60% in size
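qHTS cytotoxicity; HEK 293, 250 cells/well; compound pinned; 48 or 72 hr, 37 degree Celsius, 5% CO2, 95% humidity; CellTiter-Glo, 10 min RT; luminescence (ATP).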
Luciferase inh = blocks purified firefly luciferase enzyme activity; P08659; purified P. pyralis luciferase, luminescence, biochemical; Potency, µM (highest dose often 115 µM), usual class: inhibitors; actives 2.5% (n = 76,000); AID 1347043; note: nearly all actives have a fitted effect of over 65% in size
Target sequence (P08659 whole entry, looked up): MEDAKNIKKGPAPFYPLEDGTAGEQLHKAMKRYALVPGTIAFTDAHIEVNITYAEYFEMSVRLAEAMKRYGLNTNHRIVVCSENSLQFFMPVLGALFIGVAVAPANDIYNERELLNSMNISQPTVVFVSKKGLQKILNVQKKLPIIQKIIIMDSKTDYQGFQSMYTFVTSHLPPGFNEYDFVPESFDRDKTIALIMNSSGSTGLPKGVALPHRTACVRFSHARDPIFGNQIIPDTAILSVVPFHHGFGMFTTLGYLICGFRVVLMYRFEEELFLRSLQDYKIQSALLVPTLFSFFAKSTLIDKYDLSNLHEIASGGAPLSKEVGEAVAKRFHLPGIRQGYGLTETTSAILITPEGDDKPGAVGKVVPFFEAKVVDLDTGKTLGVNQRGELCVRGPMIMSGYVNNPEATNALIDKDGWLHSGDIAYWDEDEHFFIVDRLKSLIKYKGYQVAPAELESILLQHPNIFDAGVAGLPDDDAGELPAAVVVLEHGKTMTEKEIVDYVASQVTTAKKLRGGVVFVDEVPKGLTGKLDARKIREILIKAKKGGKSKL
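Purified 10nM P. pyralis luciferase with 10uM D-luciferin and 10uM ATP in 50mM Tris acetate pH 7.5, 10mM Mg acetate, 0.01% Tween-20, 0.05% BSA. qHTS titration; luminescence read by CCD imager.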
hNpr1 antagonist = antagonists of human natriuretic peptide receptor Npr1; Potency, µM (doses to about 46.3 µM), most hits filed as inhibitors; AID 1347048; P16066; HEK293 hNpr1 GloSensor cGMP, ANP-stimulated luminescence; actives 1.6% (n = 76,000); calls by dose curve; note: nearly all actives have a fitted effect of over 60% in size
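HEK293 cells stably expressing human Npr1 and cGMP GloSensor pGS-40F, loaded 2 h with 2% GloSensor reagent, given compound 30 min at room temperature. Luminescence read before and 20 min after 0.1 nM hNppA.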
A number is an active result; n = inactive; u = inconclusive; x = no result given. Unless noted, calls come from the whole dose curve; as a rule, active = well fitted curve in the direction sought with a large enough effect; inconclusive = small, poorly fitted or top-dose-only effect, or another doubt; inactive = no such curve, though single readings can be large; an effect the other way counts as inactive or inconclusive.

SMILES	NIH3T3 tox	GPT2 inhibitor	HEK cytotox	Luciferase inh	hNpr1 antagonist
COCCNC(=O)c1nc2cccnc2n(-c2ccc(OC)cc2)c1=O	n	n	n	x	x
COc1ccc(-c2cc(N3CCCC(NC(=O)c4ccc(C(F)(F)F)cc4)C3)n[nH]2)cc1 (centres undefined)	45µM	n	u	n	n
COc1ccccc1-c1ccc(CN2CCCCC2C(=O)NCc2ccc3c(c2)OCO3)cc1 (centres undefined)	u	x	25µM	x	x
Cc1nn(-c2ccccc2)c2c1C(C)N(C1CCCN(C(=O)NC(C)C)C1)C2=O (centres undefined)	u	x	n	x	x
CCC(=O)N1CCN(c2nc3c(s2)CC(C(=O)Nc2ccc4c(c2)OCO4)CC3)CC1 (centres undefined)	u	n	14.1µM	n	n
c1ccc(-c2cc3c(cn2)CN(Cc2c[nH]c4ccccc24)CCN3)cc1	u	n	45µM	u	n
COc1cccc(-c2ccc(C(=O)NCCNC(=O)c3ccc4c(c3)OCO4)cc2)c1	n	x	79µM	x	x
CN(Cc1ccccc1)C(=O)C[C@@H]1c2nc(NC(=O)c3ccc(F)cc3)sc2C[C@@H]2[C@](C)(CO)[C@H](O)CC[C@]21C	25µM	n	u	n	n
Cc1nc2c(c(-c3ccc(Cl)cc3)n1)CCN([S+](C)(=O)[O-])CC2	n	n	n	n	n
C=CCC1(CO)CCCN(Cc2cc(C3CCCCC3)no2)C1 (centres undefined)	u	n	40µM	n	n
CCn1cc(-c2ccc(Cl)cc2)cc1C(=O)NCC1CCCO1 (centres undefined)	n	n	u	u	n
O=[S+]([O-])(NC1CCN(Cc2cccc(-c3ccc(F)c(F)c3)c2)CC1)c1cccc(C(F)(F)F)c1	14µM	n	22µM	x	x
CC[C@H]1CN(C(=O)N2CCOCC2)CC[C@H]1CC(=O)Nc1nccs1	50µM	n	u	n	n
O=C(NCC1Cn2cccc2CN1Cc1ccccc1)c1ccccn1 (centres undefined)	n	n	n	x	x
CCc1cccc2c(C(CC(=O)N3CCCC3)c3ccc(Cl)c(Cl)c3)c[nH]c12 (centres undefined)	u	n	40µM	n	n
Cc1ccc(Nc2ccnc(N3CCCN(C(=O)C4CCCC4)C3)n2)cc1	u	n	13µM	x	x
CC(NC(=O)C1CCN(C(=O)c2ncn3c2COC(c2ccc(F)cc2)C3)CC1)c1ccc(F)cc1 (centres undefined)	n	n	n	n	n
COC[C@H](C)NC(=O)c1cccc(S(=O)(=O)N(C)Cc2cnccn2)c1	n	n	n	n	n
Fc1ccccc1-c1noc(NCc2ccccc2)n1	u	n	u	28µM	n
CC(C)(C)CN1CCOC[C@H]1c1ncc(-c2cccc(Cl)c2)[nH]1	89µM	n	100µM	n	n
CNC(=O)C1CCCN1Cc1ccc(-c2cc(C)cc(C)c2)cc1 (centres undefined)	u	n	u	x	x
COc1ccc(C(=O)N[C@@H]2C=C[C@@H](c3c(C)nn(Cc4ccccc4)c3C)C2)cc1	u	n	u	u	n
Cc1ccc(NC(=O)COc2ccc(-c3nnc4n3CCCC4)cc2)cc1F	u	n	n	n	n
O=C(C1CCCC1)N1CCC(C(=O)N2CCCN(Cc3cccnc3)CC2)CC1	n	n	n	n	n
O=[S+]1([O-])NCC2(CCN(Cc3ccccc3)CC2)Oc2ncccc21	n	n	n	x	x
SMILES	NIH3T3 tox	GPT2 inhibitor	HEK cytotox	Luciferase inh	hNpr1 antagonist
Cc1cc(=O)n(CC(=O)Nc2ccccc2C)c(-c2ccc(Cl)cc2)n1	35µM	n	u	n	n
Cc1ccc(-c2ccccc2CN)c(C)c1	100µM	n	112µM	x	x
CC(C)(C)c1ccc(-c2cc(C[C@H]3CNCC[C@H]3CC(=O)N3CCC(n4c(=O)[nH]c5ccccc54)CC3)no2)cc1	25µM	n	22µM	n	n
CCCCNC(=O)CC(c1cccc(OC)c1OC)c1c[nH]c2ccccc12 (centres undefined)	u	n	u	n	n
Cc1cc(=O)n(CC(=O)Nc2cc(Cl)ccc2C)c(N(C)Cc2ccccc2)n1	u	n	25µM	n	n
Cc1nc(-c2ccccc2OC2CN(S(=O)(=O)Cc3ccccc3F)C2)no1	u	n	u	n	n
Cc1cnc(C(=O)N[C@@H]2CCC[C@@H]2C(=O)Nc2cccc(C(C)C)c2)cn1	n	n	n	n	n
COc1cc(C(O)C2COC(c3ccc(OC4OC(CO)C(O)C(O)C4O)c(OC)c3)C2CO)ccc1O (centres undefined)	x	n	x	x	x
CCNC(=O)N1CC(Oc2cccc(-c3nc(-c4ccccc4)no3)c2)C1	u	n	35µM	n	n
C=CCOc1c(OC)ccc2c1CN(Cc1ccccc1)C(=O)CCN2CC(O)COc1ccc(OC)cc1 (centres undefined)	40µM	x	u	x	x
Cc1nn(-c2ccccc2)c2c1C(C(C)C)N(C1CN(C(=O)C(C)(C)C)C1)C2=O (centres undefined)	n	x	n	x	x
CNC(=O)c1cccc(-c2cnc3[nH]cc(CC(=O)N4CCC(OC)CC4)c3c2)c1	89.1µM	n	n	u	n
O=C(NC1CC1)C1CCN(Cc2ccccc2-c2ccccc2F)CC1	n	n	n	x	x
CCn1c2c(c(=O)n1Cc1ccccc1)CCN(Cc1cncc(OC)c1)C2	79.4µM	n	n	n	n
COc1ccc(Cl)cc1C(=O)N1CCC(n2cc(-c3nc(C)no3)nn2)CC1	u	n	n	n	n
Cc1c(-c2cn(C)c(=O)n3cc(COc4ccc(Cl)cc4)nc23)cnn1C	u	u	u	u	n
Cn1c2c(c3cc(F)ccc31)CN(C(=O)Nc1cccc(Cl)c1)CC2	20µM	n	u	u	u
CCN(Cc1ccncc1)C(=O)c1cc(-c2cnn(CC)c2)nc2cc(C)ccc12	2.8µM	n	u	u	n
O=C(N[C@H]1CCN2C(=O)c3cc(/C=C/c4ccccc4)ccc3NC(=O)[C@H]12)c1cnccn1	n	n	u	u	n
O=C(Cc1ccc(F)cc1)NC1CCN(c2ccccc2)C1=O (centres undefined)	n	n	n	n	n
Cc1ccc(NC(=O)C2CC(=O)N(c3n[nH]c4cccc(F)c34)C2)nc1 (centres undefined)	n	n	n	n	n
CCN(CC)CCNC(=O)c1ccc2c(c1)n(Cc1cccc(F)c1)c(=O)c1ccnn12	32µM	n	32µM	n	n
Cc1ccsc1C(=O)N1CCC(CCC(=O)N2CCC(Cc3ccccc3)CC2)CC1	u	n	45µM	n	u
CC1=C[C@@H](CN2CCN(c3cnccn3)CC2)[C@H](C(C)C)C[C@H]1Cc1nnc(-c2ccccc2)o1	u	n	25µM	n	n
O=C(NCC1CC1)C1CCCCN1Cc1ccc(-c2cccs2)cc1 (centres undefined)	18µM	n	u	x	x
COc1cccc(NC(=O)[C@@H]2C[C@H](c3ccc(F)cc3)N(Cc3csc(C)n3)C2)c1	u	n	63µM	n	n

Source: PubChem BioAssay (National Center for Advancing Translational Sciences (NCATS))
